# Reference: PubChem BioAssay AID1986 (Sanford-Burnham Center for Chemical Genomics, 2009)
# The campaign covered roughly 290,000 compounds. About 890 (0.31%) were called active. Rule as the data show it: active = inhibition mostly above about 52% (no sharp cut-off); inactive = mostly below about 76%. For the sample, actives were picked, then their nearest neighbours and some compounds at random.
# Test: cell-free HIV fusion peptide-binding blockers – biochemical, uHTS, fluorescence dequenching, primary screen (AID 1986)
# Details: 30 min, stronger effect = higher value
# [1] = measured here: repeat confirmation average inhibition, at 18.6 µM
SMILES,inhibition (at 20 µM),inhibition [1] [%]
Nc1cc(=O)[nH]c(SCC(=O)N2N=C(c3ccc4ccccc4c3)CC2c2ccccc2)n1 (centres undefined),-0.7% (inactive),–
Cc1ccc(C(=O)NC(C(=O)Nc2cccc(S(N)(=O)=O)c2)C(C)C)cc1 (centres undefined),-1.6% (inactive),–
CCCN1C(=O)/C(=C/c2c(NCCCOC(C)C)nc3c(C)cccn3c2=O)SC1=S,1.8% (inactive),–
CSc1nc(-c2ccco2)cc(-c2ccccc2)c1C#N,-1.1% (inactive),–
Cc1ccc(OCC(=O)N/N=C\c2ccc(-c3cccc(C(=O)O)c3)o2)c(C)c1,56.8% (active),–
Cc1ccc(NC(=O)Cn2cnc3sc(C(=O)NCc4ccco4)c(C)c3c2=O)cc1Cl,-1.5% (inactive),–
Cc1ccc(C)c(N2C(=N)S/C(=C\c3ccc(-c4ccccc4C(=O)O)o3)C2=O)c1,52.1% (inactive),18.9
CCOC(=O)c1ccc(N2C(=O)c3n[nH]c(-c4ccco4)c3C2c2ccc([N+](=O)[O-])cc2)cc1 (centres undefined),60.1% (active),–
CC(=O)Nc1cccc(NC(=O)CSc2ncc(-c3ccccc3)[nH]2)c1,0.5% (inactive),–
COc1ccccc1OCCCCOc1ccccc1C(C)=O,0.9% (inactive),–
CCCCOc1ccc(Cc2n[nH]c(=S)n2N)cc1,-3.5% (inactive),–
COc1ccc2sc(/C=C/c3ccccc3O)[n+](C)c2c1,69.1% (active),88.7
COCCn1c(SCC(=O)N2CCCc3ccccc32)nnc1-c1ccoc1C,-1.1% (inactive),–
COc1ccc2c3c(cccc13)OC2=O,-1.2% (inactive),–
Cc1cccc(NC(=O)CN2C(=O)N/C(=C\c3ccc(-c4cccc(C(=O)O)c4)o3)C2=O)c1,40.3% (inactive),–
COc1ccccc1C(CNc1nc(C(F)(F)F)nc2ccccc12)N(C)C (centres undefined),1.8% (inactive),–
CCCN(CCC)c1nc2c(C)cccn2c(=O)c1/C=C1/SC(=S)N(Cc2ccco2)C1=O,49.5% (inactive),–
COC(=O)Cn1ncc(N2C3CC(CC(C)(C)C3)C2C)c(Cl)c1=O (centres undefined),1.1% (inactive),–
O=C(Nc1sc2c(c1C(=O)O)CCCC2)C(=O)N1CCOCC1,2.6% (inactive),–
COc1ccccc1N1C(C)=CC(=C(C#N)c2nc3ccccc3s2)C=C1C,26.5% (inactive),–
Cc1cc(C)n(-c2nc3ccccc3c(=O)n2OCC(=O)OCc2ccccc2)n1,-0.4% (inactive),–
Cc1ccc(NC(=O)c2ccc3nsnc3c2)c(Cl)c1,1.6% (inactive),–
O=C(CCCc1ccccc1)Nc1ccccn1,-1.4% (inactive),–
CC(C)(C)C1C/C(=C/c2ccccn2)C(=O)/C(=C/c2ccccn2)C1 (centres undefined),3.1% (inactive),–

SMILES,inhibition (at 20 µM),inhibition [1] [%]
CCCCN(C)CCNC(=O)c1ccc(Cn2c(=S)[nH]c3ccc(Br)cc3c2=O)cc1,-3.1% (inactive),–
COc1cc2ccccc2cc1C(=O)NC(=S)Nc1ccc(C(=O)O)cc1,53.8% (inactive),2.1
COc1ccc(NC(=O)CC2Nc3cccc4cccc(c34)NC2=O)cc1 (centres undefined),51.5% (inactive),-2.3
O=C1/C(=C\c2ccc(Br)o2)Cc2ccccc21,21.7% (inactive),–
CCOc1cc(/C=C2/C(=O)ON=C2C)ccc1O,33.7% (inactive),–
Cc1ccc(N=Nc2c(O)[nH]c3ccc(F)cc23)cc1,111% (active),–
CCOC(=O)N1CCc2c(sc3ncn(C)c(=O)c23)C1,-2.6% (inactive),–
O=C(O)c1cccc(S(=O)(=O)N2CCOCC2)c1,-1% (inactive),–
c1ccc(-c2nc3ccccc3c3nncn23)cc1,-1.8% (inactive),–
N#Cc1c(N)sc(=S)c2c1CCN(Cc1ccccc1)C2,86.2% (active),–
CC(C)NCc1cc(Br)ccc1OCc1ccccc1,0.8% (inactive),–
c1ccc2[nH]c3cc4ncnc4cc3nc2c1,59.7% (active),95.9
CCOC(=O)C(NC(C)=O)(Nc1ccc(S(=O)(=O)Nc2cc(C)on2)cc1)C(F)(F)F (centres undefined),3.7% (inactive),–
O=S(=O)([N-]c1nc2ccccc2nc1-[n+]1ccc(-c2ccncc2)cc1)c1ccccc1,83.2% (active),–
COC(=O)C1=NN(c2ccc(OC)cc2)C2C(=O)N(c3ccccc3OC)C(=O)C12 (centres undefined),-0.7% (inactive),–
O=C(O)c1cc(Cl)c(Cl)cc1C(=O)N1CCOCC1,1.9% (inactive),–
Cc1cc2nc3s/c(=C/c4ccc(-c5ccccc5C(=O)O)o4)c(=O)n3c2cc1C,116% (active),108
CCCN1CC=C2C(C#N)=C(N)C(C#N)(C#N)C(c3cccc(OC)c3OC)C2C1 (centres undefined),67.5% (active),–
Cc1cc(C)n(C(=O)c2ccc(Cl)c(F)c2F)n1,-0.2% (inactive),–
CCCCOC(=O)c1ccc(N=Nc2c(C)c(C#N)c(O)[nH]c2=O)cc1,77.6% (active),93.8
CC(C)P(=O)(Cc1cccc(C#N)c1)C(C)C,3.5% (inactive),–
CCCCCCCCCC[n+]1cccc(C(=O)N(CC)CC)c1,3% (inactive),–
O=C(CSc1nc2ccccc2c(=O)n1Cc1ccco1)N1CCN(c2ccccc2)CC1,-4.4% (inactive),–
CCOc1cccc(-c2nnc(SCC(=O)Nc3ccc(OC)c(OC)c3)n2N)c1,-0.9% (inactive),–

SMILES,inhibition (at 20 µM),inhibition [1] [%]
Cc1cccc(C)c1NC(=O)C(Cl)=C(Cl)Cl,0.7% (inactive),–
O=c1c2c3c(sc2n(CCN2CCOCC2)c(=O)n1Cc1ccco1)CCCCC3,-0.6% (inactive),–
N#CC1=C(N)C(C#N)(C#N)C2(CCC3(CC2)OCCO3)C2CC3(CC=C12)OCCO3 (centres undefined),5.6% (inactive),–
CC(C)(C)C1C/C(=C/c2ccco2)C(=O)/C(=C/c2ccco2)C1 (centres undefined),61.8% (active),–
S=c1[nH]nc(C2CCCCC2)o1,0.3% (inactive),–
Cc1ccccc1N=Cc1c(O)n(-c2nccs2)c(=O)c2ccccc12,2.3% (inactive),–
O=C(O)CCn1cc(/C=C\C(=O)c2ccc(Cl)cc2)c(-c2cccc(Br)c2)n1,60.3% (active),–
Cc1cc(C)c(S(=O)(=O)/N=C2\C=C(NS(=O)(=O)c3ccccc3)C(=O)c3ccccc32)c(C)c1,68.3% (inactive),42.3
COc1ccc(OC)c(/C=C2\Oc3cc(OCC(=O)N4CC(O)C[C@H]4C(=O)O)ccc3C2=O)c1 (some centres undefined),2.3% (inactive),–
CCCCCc1ccc(-c2cn(Cc3ccc(C(=O)c4ccccc4)cc3)nn2)cc1,1% (inactive),–
Oc1c(C(Nc2ccccn2)c2cccnc2)cc(Cl)c2cccnc12 (centres undefined),-3.6% (inactive),–
CCOC(=O)c1cnc2c(N=Nc3ccccc3)c(N)nn2c1N,-0.1% (inactive),–
COc1ccc(Br)cc1C(=O)Nc1ccc(N2CCCC2)cc1,-1.9% (inactive),–
O=C(N/N=C/c1sc2ccccc2c1O)c1cccc2ccccc12,34.1% (inactive),–
C=CCn1c(C)c(/C=C/c2cc[n+](C)cc2)c2ccccc21,103% (active),81
O=C(N/N=C/c1ccc([N+](=O)[O-])o1)c1cn(-c2ccccc2)nc1-c1ccccc1,65.8% (inactive),-1.2
Cc1cc(-c2csc(N)n2)c(C)n1Cc1ccco1,46.3% (inactive),–
COc1ccc(NC(=O)CSc2nncc3ccccc23)cc1,-1.5% (inactive),–
COc1ccc2c(CC(=O)Nc3ccc(N4CCOCC4)cc3)coc2c1,-1.8% (inactive),–
O=C(CC1Sc2ccccc2NC1=O)NCc1cccc(Cl)c1 (centres undefined),1% (inactive),–
CCC(=O)Nc1ccc(-c2nnc(SCc3ccc(C(=O)Nc4nccs4)cc3)n2CC)cc1,-0.6% (inactive),–
O=C(Nc1cccc(-c2nc3cc(Cl)ccc3o2)c1)C1CCCO1 (centres undefined),1% (inactive),–
COc1ccc(/C=C2\C(=O)NCC(=O)N2C)cc1,-3.1% (inactive),–
CCOC(=O)c1ccc(NC(=O)c2ccc(CN3CCOCC3)cc2)cc1,-0.8% (inactive),–

SMILES,inhibition (at 20 µM),inhibition [1] [%]
Cc1ccc(S(=O)(=O)N/N=C/c2cc([N+](=O)[O-])ccc2O)cc1[N+](=O)[O-],17.1% (inactive),–
Cc1cccn2cc(CCNC(=O)c3ccco3)nc12,-0.6% (inactive),–
COc1cc(NC(=O)c2cnn3c(C(F)F)cc(C4CC4)nc23)c(OC)cc1Cl,-0.3% (inactive),–
Cc1ccc(N=C2NC(=O)/C(=C\c3ccco3)S2)cc1,57.5% (active),–
Cc1cc(C)n2nc(C(F)(F)F)c(-c3ccccc3)c2n1,0.5% (inactive),–
c1ccc(C2=Nc3c(ccc4ccccc34)C(c3ccncc3)=NN2)cc1,-3% (inactive),–
O=C(Nc1sc2c(c1C(=O)O)CCC2)c1ccc(F)cc1,6.4% (inactive),–
Cc1onc(-c2ccccc2Cl)c1C(=O)Nc1ccc(Br)cc1,-0.2% (inactive),–
O=c1/c(=C\c2cccn2-c2ccccc2)sc2nc3ccccc3n12,3.1% (inactive),–
COc1cc(C2CC(=O)N(CC(=O)NCC3CCCO3)c3ccccc3S2)cc(OC)c1OC (centres undefined),0.6% (inactive),–
O=C(CCCN1C(=O)/C(=C\c2ccco2)SC1=S)Nc1ccc(O)cc1C(=O)O,72% (inactive),13
CCN1CCN(Cc2c(O)ccc3c2O/C(=C\c2ccc(C)cc2)C3=O)CC1,40.1% (inactive),–
Cc1ccc(S(=O)(=O)N/N=C\c2cn(CC(N)=O)c3ccccc23)cc1,0.7% (inactive),–
COc1ccc(CC(=O)Nc2cc(C)c3c(=O)oc4ccccc4c3n2)cc1,-0.2% (inactive),–
Cc1ccc(C(=O)/C=C/c2ccc(-c3ccc(C)cc3)o2)cc1,21.5% (inactive),–
O=C(Nc1cccc2ncccc12)c1ccc(F)cc1,2.1% (inactive),–
Cc1ccc(C(=O)NN2C(=O)/C(=C/c3cn(C)c4ccccc34)SC2=S)cc1,86.9% (active),91.3
CN1CC=C2C(C#N)=C(N)C(C#N)(C#N)C(Cc3ccccc3)C2C1 (centres undefined),52.9% (active),–
Cc1nc(NC(=O)/C=C/c2ccccc2)sc1C(=O)N1CCCCC1,-0.3% (inactive),–
O=C(CCCN1C(=O)/C(=C\c2ccco2)SC1=S)Nc1ccc2ccccc2c1,65.1% (inactive),3
CCN(CC)Cc1c(O)ccc2c(-c3ccccc3)cc(=O)oc12,-2.2% (inactive),–
CN(C)c1ccc(/C=C/c2nc3ccccc3s2)cc1,3.1% (inactive),–
O=S1(=O)C=CC(c2ccccc2)C1 (centres undefined),0.2% (inactive),–
COc1ccc(/C=C2/SC(=S)N(Cc3ccccc3)C2=O)cc1O,-3.1% (inactive),–
